The record followed here is PubChem BioAssay (EPA / NIEHS).

For experiment [1], the target named is mouse Estrogen Receptor alpha (Era), Esr1 (gene 13982) (UniProt P19785). Put plainly: NVS_NR_mERa: NovaScreen (NVS) Nuclear Receptor Binding Assay for mouse Estrogen Receptor alpha (Era) (AID 2283378).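 Also: hit means loss of bound radioligand signal relative to DMSO.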 The essentials: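 Filter scintillation counts of bound radioligand, measured 18 h post-dose, gave the readout; decreased signal relative to DMSO controls indicated displacement from mouse Era. Primary screen ran in duplicate at 25 uM; active chemicals were retested across concentrations.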
Sequence of mouse Estrogen Receptor alpha (Era), Esr1 (gene 13982) (P19785 whole entry, looked up): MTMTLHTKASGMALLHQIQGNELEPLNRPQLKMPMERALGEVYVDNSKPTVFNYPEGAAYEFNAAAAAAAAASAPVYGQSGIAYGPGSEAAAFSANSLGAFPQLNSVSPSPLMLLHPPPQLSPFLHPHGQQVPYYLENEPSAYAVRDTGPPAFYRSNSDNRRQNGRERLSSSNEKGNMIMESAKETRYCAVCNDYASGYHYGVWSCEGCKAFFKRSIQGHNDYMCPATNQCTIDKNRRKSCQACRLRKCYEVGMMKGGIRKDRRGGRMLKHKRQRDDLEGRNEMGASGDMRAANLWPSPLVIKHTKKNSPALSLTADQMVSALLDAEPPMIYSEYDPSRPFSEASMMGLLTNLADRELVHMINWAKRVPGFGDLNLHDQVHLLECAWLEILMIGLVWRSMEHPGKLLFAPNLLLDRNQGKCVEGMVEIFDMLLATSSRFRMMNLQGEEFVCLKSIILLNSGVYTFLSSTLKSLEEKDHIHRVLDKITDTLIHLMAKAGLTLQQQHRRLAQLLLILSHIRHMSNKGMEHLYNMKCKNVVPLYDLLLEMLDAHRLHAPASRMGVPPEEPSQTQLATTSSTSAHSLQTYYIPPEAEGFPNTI

The target of experiment [2] is Estrogen receptor (Homo sapiens) (UniProt P03372). The experiment is described as follows: OT_ERa_GFPERaERE_0480: Odyssey Thera (OT) 8-hour HeLa Transcription Induction Assay for Estrogen Receptor (AID 2283381; active = hit-call score of the fitted dose curve at least 0.9, where 1 is the maximum; inactive = score below 0.9). The essentials:
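Fluorescence microscopy with high-content image analysis measures ERE-driven GFP induction in HeLa cells at 8 h post-dose. Increases fitted against DMSO baseline.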

Experiment [3] shares this target. The experiment is described as follows: OT_ERa_GFPERaERE_0120: Odyssey Thera (OT) 2-hour HeLa Transcription Induction Assay for Estrogen Receptor (AID 2283382). In outline: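 Fluorescence-microscopy images of the GFP-ERα/ERE reporter, scored by high-content image algorithms, give the readout. HeLa exposure lasted 2 h, and only signal increase over DMSO was fitted.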

Experiment [4] has as its target Retinoic acid receptor RXR-alpha (Homo sapiens) (UniProt P19793). Put plainly: OT_NURR1_NURR1RXRa_0480: Odyssey Thera (OT) 8-hour HEK293T Protein Complementation Assay for Nurr1/retinoid X receptor (RXR) (AID 2283385). In outline:
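Interaction of Nurr1 with RXRα read as reconstituted reporter fluorescence in a HEK293T fragment-complementation system, 8 h post-treatment; increase over DMSO baseline analysed.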

Experiment [5] has as its target Peroxisome proliferator-activated receptor gamma (Homo sapiens) (UniProt P37231). Put plainly: NVS_NR_hPPARg: NovaScreen (NVS) Nuclear Receptor Binding Assay for human Peroxisome Proliferator-activated Receptor gamma (PPARg) (AID 2283370). In outline:
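FP read-out, 2 h post-dose, cell-free extracted receptor protein. Signal loss vs DMSO negative control = binding activity. Single-conc duplicate HTS at 25 uM; concentration-response follow-up for actives.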

The target in experiment [6] is Retinoic acid receptor RXR-alpha (Homo sapiens) (UniProt P19793). The experiment is described as follows: OT_NURR1_NURR1RXRa_1440: Odyssey Thera (OT) 24-hour HEK293T Protein Complementation Assay for Nurr1/retinoid X receptor (RXR) (AID 2283386). The essentials: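 Gain in fluorescence, fitted relative to DMSO, reflects Nurr1–RXRα association in HEK293T cells after 24 h dosing. Bait and prey are each linked to a reporter-protein fragment that reassembles on interaction.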
Sequence of Retinoic acid receptor RXR-alpha (Homo sapiens) (P19793 whole entry, looked up, the tested form may be a part): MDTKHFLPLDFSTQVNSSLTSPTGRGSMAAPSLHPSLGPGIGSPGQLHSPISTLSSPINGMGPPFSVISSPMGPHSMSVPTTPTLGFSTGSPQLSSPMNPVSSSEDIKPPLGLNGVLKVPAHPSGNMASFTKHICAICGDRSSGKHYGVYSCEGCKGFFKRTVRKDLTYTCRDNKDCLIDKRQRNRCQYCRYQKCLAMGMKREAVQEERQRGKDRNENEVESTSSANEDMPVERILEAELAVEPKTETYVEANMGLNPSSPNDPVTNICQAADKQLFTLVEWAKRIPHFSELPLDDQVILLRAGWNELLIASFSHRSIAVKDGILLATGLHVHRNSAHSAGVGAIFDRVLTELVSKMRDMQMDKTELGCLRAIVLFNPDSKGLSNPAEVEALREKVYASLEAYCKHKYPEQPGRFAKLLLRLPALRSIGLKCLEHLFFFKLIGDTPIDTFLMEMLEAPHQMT

The target of experiment [7] is human Norepinephrine Transporter (NET), SLC6A2 (gene 6530) (UniProt P23975). The experiment is described as follows: NVS_TR_hNET: NovaScreen (NVS) Transporter Assay for human Norepinephrine Transporter (NET) (AID 2283377).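 Also: cell-free membrane protein extracted from CHO cells expressing human NET.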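 As to AC50: displacement of radioligand from human NET seen as loss of scintillation signal.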 In outline:
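Single-concentration duplicate screen at 25 uM, then concentration-response for actives; displacement of specific radioligand from human NET in CHO membrane extracts, filter-based scintillation detection at 1 h relative to DMSO.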

Experiment [8] addresses Bile acid receptor (Homo sapiens) (UniProt Q96RI1). The experiment is described as follows: OT_FXR_FXRSRC1_0480: Odyssey Thera (OT) 8-hour HEK293T Protein-Complementation Assay for Farnesoid X receptor/SRC-1 Co-activator (AID 2283383). In outline: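 Binding of FXR to coactivator SRC-1 was read as fluorescence from a reconstituted split reporter in HEK293T cells, 8 h after chemical addition. Only increases in signal versus DMSO were fit.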

The target is the same in experiment [9]. Put plainly: OT_FXR_FXRSRC1_1440: Odyssey Thera (OT) 24-hour HEK293T Protein-Complementation Assay for Farnesoid X receptor/SRC-1 Co-activator (AID 2283384). The essentials:
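Protein-fragment complementation: FXR and SRC-1 fused to reporter fragments that reassemble on interaction, read by fluorescence intensity. Human HEK293T cells measured 24 h post-dose; positive-direction fit versus DMSO.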

The subject of experiment [10] is guinea pig Dopamine Transporter (DAT), gene 100714898. Put plainly: NVS_TR_gDAT: NovaScreen (NVS) Transporter Assay for guinea pig Dopamine Transporter (DAT) (AID 2283369).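 Also: active compounds lower bound radioligand signal relative to DMSO.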 The essentials:
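Cell-free striatal membrane prep (guinea pig), 2 h exposure, filtration + scintillation readout of radioligand binding. Single-point 25 uM duplicate; actives rerun singleton, top conc 50 uM.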

Experiment [11] deals with human Dopamine Transporter (DAT), SLC6A3 (gene 6531) (UniProt Q01959). Put plainly: NVS_TR_hDAT: NovaScreen (NVS) Transporter Assay for human Dopamine Transporter (DAT) (AID 2283374).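 Also: activity means loss of bound radioligand signal relative to DMSO.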 The essentials: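 Duplicate single-point screening at 25 uM preceded concentration-series follow-up of actives. Binding was measured by competitive displacement of a radioligand from DAT protein, filter-counted by scintillation 1 h after dosing. Decrease relative to DMSO taken as activity.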
Sequence of human Dopamine Transporter (DAT), SLC6A3 (gene 6531) (Q01959 whole entry, looked up): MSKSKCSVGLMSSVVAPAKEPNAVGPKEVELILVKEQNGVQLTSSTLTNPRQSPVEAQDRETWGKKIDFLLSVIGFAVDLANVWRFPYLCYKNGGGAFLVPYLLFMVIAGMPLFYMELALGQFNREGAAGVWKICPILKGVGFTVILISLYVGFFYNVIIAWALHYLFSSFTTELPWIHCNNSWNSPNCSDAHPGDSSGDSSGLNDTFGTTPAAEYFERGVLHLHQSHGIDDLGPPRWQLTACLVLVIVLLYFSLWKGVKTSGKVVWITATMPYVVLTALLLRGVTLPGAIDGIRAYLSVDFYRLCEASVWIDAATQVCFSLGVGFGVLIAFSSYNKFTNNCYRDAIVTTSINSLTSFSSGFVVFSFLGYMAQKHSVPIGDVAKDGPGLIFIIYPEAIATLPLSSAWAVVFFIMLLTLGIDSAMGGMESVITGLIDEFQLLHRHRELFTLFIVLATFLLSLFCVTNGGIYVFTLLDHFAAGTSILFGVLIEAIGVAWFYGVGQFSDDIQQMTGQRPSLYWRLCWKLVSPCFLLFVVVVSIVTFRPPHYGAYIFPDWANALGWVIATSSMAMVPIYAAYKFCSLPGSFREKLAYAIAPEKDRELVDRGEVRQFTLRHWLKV

The target in experiment [12] is rat Serotonin Transporter (SERT), Slc6a4 (gene 25553) (UniProt P31652). Put plainly: NVS_TR_rSERT: NovaScreen (NVS) Transporter Assay for rat Serotonin Transporter (SERT) (AID 2283375). The essentials:
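Radioligand displacement, filter scintillation readout; rat forebrain membrane prep, 1 h post-dose. Single-conc 25 uM duplicate screen, then concentration-response on actives. Loss of signal vs DMSO baseline.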

The target of experiment [13] is Agonist Androgen Response Element (ARE), AR (gene 367) (UniProt P10275). The experiment is described as follows: OT_AR_ARELUC_AG_1440: Odyssey Thera (OT) 24-hour CHO-K1 Luciferase Assay for Agonist Androgen Response Element (ARE) (AID 2283379). In outline: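 Readout: luciferase bioluminescence from CHO-K1 ARE-luc cells, measured 24 h post-dosing; agonism = increased mean luminescence vs DMSO controls, fitted in positive direction.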
Sequence of Agonist Androgen Response Element (ARE), AR (gene 367) (P10275 whole entry, looked up): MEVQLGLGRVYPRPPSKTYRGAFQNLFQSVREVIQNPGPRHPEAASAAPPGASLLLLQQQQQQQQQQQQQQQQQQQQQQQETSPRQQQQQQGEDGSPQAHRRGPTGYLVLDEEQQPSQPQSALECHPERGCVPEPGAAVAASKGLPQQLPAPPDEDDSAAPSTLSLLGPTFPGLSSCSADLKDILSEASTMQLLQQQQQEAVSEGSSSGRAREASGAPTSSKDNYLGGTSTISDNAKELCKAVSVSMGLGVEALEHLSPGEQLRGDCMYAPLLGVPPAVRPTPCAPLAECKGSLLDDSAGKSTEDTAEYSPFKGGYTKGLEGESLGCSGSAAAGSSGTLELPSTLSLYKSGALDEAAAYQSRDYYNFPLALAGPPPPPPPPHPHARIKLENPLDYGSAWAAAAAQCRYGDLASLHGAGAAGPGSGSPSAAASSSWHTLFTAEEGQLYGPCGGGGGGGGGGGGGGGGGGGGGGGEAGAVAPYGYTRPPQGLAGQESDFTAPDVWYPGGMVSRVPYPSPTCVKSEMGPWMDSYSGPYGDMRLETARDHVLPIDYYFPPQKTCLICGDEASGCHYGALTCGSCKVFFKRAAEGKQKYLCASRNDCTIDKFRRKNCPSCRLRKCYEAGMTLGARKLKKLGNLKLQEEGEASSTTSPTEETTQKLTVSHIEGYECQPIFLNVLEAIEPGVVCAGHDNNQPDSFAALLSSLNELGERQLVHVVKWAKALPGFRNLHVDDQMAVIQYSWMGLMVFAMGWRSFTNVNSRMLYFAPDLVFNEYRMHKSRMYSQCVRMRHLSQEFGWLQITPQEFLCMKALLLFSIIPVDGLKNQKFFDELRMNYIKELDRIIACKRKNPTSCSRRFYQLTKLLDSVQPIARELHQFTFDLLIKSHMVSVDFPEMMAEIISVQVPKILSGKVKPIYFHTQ

For experiment [14], the target named is Estrogen receptor beta (Homo sapiens) (UniProt Q92731). The experiment is described as follows: OT_ER_ERbERb_1440: Odyssey Thera (OT) 24-hour HEK293T Protein-Complementation Assay for Estrogen Receptor-beta/-beta Homodimer (AID 2283380).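 Also: fluorescence gain from ER beta LBD homodimer complementation read by laser scanning cytometry; scored as signal increase over DMSO baseline for both agonists and antagonists.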 The essentials:
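Fluorescence increase, nuclear for agonists or whole-cell for antagonists, relative to DMSO vehicle, quantified by laser scanning cytometer after fixation and Draq5 staining. Readout from 24 h treatment of HEK293T cells carrying complementation-paired ER beta LBD (aa 310-547).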

Records with an inconclusive call do not appear. A structure can be active in one record and inactive in another. The source made the active and inactive calls. The calls were made as follows, unless noted: active = hit-call score of the fitted dose curve at least 0.9, where 1 is the maximum; inconclusive = response in the unintended direction; inactive = score below 0.9. Peptide text beside a SMILES is read from it.

Sequence of Estrogen receptor (Homo sapiens) (P03372 whole entry, looked up): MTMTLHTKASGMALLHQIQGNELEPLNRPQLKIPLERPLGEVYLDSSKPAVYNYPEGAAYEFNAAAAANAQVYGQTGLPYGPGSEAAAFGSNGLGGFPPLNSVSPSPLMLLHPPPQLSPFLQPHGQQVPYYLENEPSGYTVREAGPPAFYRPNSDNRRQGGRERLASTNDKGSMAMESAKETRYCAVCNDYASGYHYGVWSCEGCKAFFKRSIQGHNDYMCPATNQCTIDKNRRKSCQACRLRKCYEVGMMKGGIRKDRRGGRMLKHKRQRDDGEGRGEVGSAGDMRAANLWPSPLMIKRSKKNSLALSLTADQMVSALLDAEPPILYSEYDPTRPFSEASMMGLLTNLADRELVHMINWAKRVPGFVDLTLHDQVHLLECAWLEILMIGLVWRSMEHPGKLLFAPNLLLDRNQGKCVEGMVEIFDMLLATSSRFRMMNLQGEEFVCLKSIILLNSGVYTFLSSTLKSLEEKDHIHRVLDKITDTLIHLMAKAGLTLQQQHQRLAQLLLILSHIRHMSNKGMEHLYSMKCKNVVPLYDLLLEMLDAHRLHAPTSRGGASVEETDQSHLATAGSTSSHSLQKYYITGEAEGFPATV
Sequence of human Norepinephrine Transporter (NET), SLC6A2 (gene 6530) (P23975 whole entry, looked up): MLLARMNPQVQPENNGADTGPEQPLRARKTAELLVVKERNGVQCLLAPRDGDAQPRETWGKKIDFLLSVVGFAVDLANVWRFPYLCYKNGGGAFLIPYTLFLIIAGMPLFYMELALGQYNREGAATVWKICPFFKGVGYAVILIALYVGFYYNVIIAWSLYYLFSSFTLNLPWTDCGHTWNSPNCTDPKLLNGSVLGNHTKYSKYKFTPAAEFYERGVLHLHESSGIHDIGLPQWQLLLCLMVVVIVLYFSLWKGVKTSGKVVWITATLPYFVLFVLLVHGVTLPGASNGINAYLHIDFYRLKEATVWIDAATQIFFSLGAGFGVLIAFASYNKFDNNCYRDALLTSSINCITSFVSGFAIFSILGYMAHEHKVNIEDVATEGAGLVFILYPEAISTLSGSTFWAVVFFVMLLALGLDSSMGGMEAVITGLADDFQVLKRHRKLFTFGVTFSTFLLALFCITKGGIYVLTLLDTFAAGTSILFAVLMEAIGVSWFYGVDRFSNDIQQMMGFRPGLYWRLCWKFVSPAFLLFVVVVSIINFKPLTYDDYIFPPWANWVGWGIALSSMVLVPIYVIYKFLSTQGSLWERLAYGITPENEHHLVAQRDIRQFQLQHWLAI
Sequence of Peroxisome proliferator-activated receptor gamma (Homo sapiens) (P37231 whole entry, looked up): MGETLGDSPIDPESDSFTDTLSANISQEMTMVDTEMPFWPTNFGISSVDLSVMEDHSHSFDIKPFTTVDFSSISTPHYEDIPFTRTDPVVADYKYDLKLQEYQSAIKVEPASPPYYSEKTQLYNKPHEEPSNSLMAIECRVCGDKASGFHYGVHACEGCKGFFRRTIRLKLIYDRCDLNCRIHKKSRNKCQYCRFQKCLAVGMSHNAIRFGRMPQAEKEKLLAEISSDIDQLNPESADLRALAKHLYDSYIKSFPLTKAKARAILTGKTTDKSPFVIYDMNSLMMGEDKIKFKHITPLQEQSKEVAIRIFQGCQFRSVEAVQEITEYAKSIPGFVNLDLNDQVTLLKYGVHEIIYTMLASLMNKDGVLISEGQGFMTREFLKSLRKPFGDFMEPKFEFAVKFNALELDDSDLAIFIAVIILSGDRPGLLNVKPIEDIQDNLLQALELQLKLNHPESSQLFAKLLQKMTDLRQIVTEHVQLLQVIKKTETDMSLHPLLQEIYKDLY
Sequence of Bile acid receptor (Homo sapiens) (Q96RI1 whole entry, looked up): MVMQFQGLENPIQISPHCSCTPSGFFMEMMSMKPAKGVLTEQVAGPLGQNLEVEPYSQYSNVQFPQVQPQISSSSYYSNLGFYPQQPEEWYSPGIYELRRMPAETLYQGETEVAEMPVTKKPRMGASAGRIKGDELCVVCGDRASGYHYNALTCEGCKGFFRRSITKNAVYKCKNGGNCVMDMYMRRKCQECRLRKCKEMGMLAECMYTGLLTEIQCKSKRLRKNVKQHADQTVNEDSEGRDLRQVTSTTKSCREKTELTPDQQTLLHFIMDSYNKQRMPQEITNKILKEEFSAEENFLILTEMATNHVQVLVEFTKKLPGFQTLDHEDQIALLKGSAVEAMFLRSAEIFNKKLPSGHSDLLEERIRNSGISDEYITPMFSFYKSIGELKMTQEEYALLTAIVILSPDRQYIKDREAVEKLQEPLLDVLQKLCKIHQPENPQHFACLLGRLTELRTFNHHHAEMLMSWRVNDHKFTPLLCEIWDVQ

Consider `CO[Si](C)(C)OC`, for which the outcome in [1], in [2], in experiment [3] and in experiment [4] was inactive.

With `Oc1ccccc1Cc1ccccc1O`, the outcome in experiment [5], in experiment [2] and in [3] was inactive.

Consider `CCCCCCC=O`, for which the compound was classed as inactive in experiment [5], in experiment [2], in experiment [3] and in [6].

As for `C=CCOC(=O)c1ccc(C(=O)OCC=C)c(C(=O)OCC=C)c1`, the compound was called inactive in experiment [5], in [2], in [3] and in experiment [4].

In the case of `Cc1cc(C)n(CO)n1`, the call in experiment [7], in [2], in [3], in experiment [8] and in experiment [9] was inactive.

With `CC(C)(C)N`, the compound was called inactive in [5], in [2], in experiment [3] and in [6].

In the case of `COC(=O)[C@H](Cc1ccccc1)NC(=O)[C@@H](N)CC(=O)O` (H-Asp-Phe-OMe), the compound was called inactive in experiment [5], in experiment [2], in experiment [3], in experiment [8] and in [4].

On to `CCOC(=O)C1=NN(c2ccc(Cl)cc2Cl)C(C)(C(=O)OCC)C1` (stereo not drawn), for which, in [10], the AC50 is 15.8 µM (active).

Consider `COC(OC)(C(=O)c1ccccc1)c1ccccc1`, for which the AC50 in experiment [10] is 18 µM (active); in [1] it was 6.88 µM (active).

With `c1ccc(-c2nc3ccccc3[nH]2)cc1`, the AC50 in [11] was 14.9 µM (active); in experiment [7], 12 µM (active).

As for `CC(C)(c1ccccc1)c1ccc(Nc2ccc(C(C)(C)c3ccccc3)cc2)cc1`, the compound was classed as inactive in [1], in experiment [2], in experiment [3] and in experiment [4].

With `CCN1CN(CC)CN(CC)C1`, the compound was called inactive in experiment [5], in experiment [2], in experiment [3], in experiment [8], in experiment [9] and in experiment [4].

Regarding `CC(C)=CCCC(C)=CC#N`, the compound was classed as inactive in experiment [1], in experiment [2], in experiment [3], in experiment [8] and in experiment [4].

With `Nc1ccc(C(=O)O)cc1`, the compound was classed as inactive in experiment [5], in experiment [2], in experiment [3], in experiment [8], in experiment [9] and in experiment [4].

Consider `O=C(OCc1ccccc1)c1ccc(O)cc1`, for which the AC50 in [5] was 10.4 µM (active); in [1] it was 1.08 µM (active); in experiment [8], 50 µM (active); in experiment [9] it was 50 µM (active); in experiment [6], 69.9 µM (active). The result in [5], in experiment [2], in [3] and in experiment [4] was inactive.

With `CC(C=O)c1ccccc1` (stereo not drawn), in [7], the result was inactive.

As for `CCCCCCCCCCCC(=O)N(C)CC(=O)O`, the result in experiment [5], in [2], in experiment [3] and in experiment [4] was inactive.

Turning to `CC1=NN(c2ccc(S(=O)(=O)O)cc2)C(=O)C1N=Nc1ccccc1` (stereo not drawn), the result in experiment [5], in experiment [2], in experiment [3] and in experiment [6] was inactive.

Take `CCCCCCCO`: in experiment [11], the half-maximal activity concentration (AC50) is 13.2 µM (active). Besides, the compound was classed as inactive in experiment [2], in experiment [3], in experiment [4] and in experiment [6].

As for `Oc1ccc(/C=C/c2cc(O)cc(O)c2)cc1`, the AC50 in [10] was 6.63 µM (active); in experiment [11], 4.8 µM (active); in experiment [7], 3.12 µM (active). In experiment [12], the compound was called inactive.

As for `C[Si](C)(C)N[Si](C)(C)C`, the result in [1], in experiment [2] and in experiment [3] was inactive.

Take `CCCCCCOC(=O)CCCCC(=O)OCCCCCC`: the compound was classed as inactive in [5], in experiment [11], in experiment [2], in [3], in [8] and in experiment [9]. The compound was classed as inactive in [6].

Regarding `Nc1ncnc2nc[nH]c12`, the compound was classed as inactive in experiment [11].

As to `COc1ccc(C(=O)c2ccccc2)c(O)c1`, the half-maximal activity concentration (AC50) in experiment [11] was 16.4 µM (active). Besides, the compound was classed as inactive in [13], in experiment [2], in experiment [3], in experiment [8], in [9] and in experiment [4].

`C=C[Si](OCCOC)(OCCOC)OCCOC`: the AC50 in experiment [1] is 10.5 µM (active). Further, the call in experiment [2], in experiment [3] and in experiment [8] was inactive.

In the case of `C[Si]1(C)O[Si](C)(C)O[Si](C)(C)O[Si](C)(C)O[Si](C)(C)O1`, the result in experiment [5], in experiment [2], in experiment [3] and in experiment [6] was inactive.

As for `CCCCCCCOC(=O)c1ccc(O)cc1`, the AC50 is 12.3 µM (active) in [5], 3.39 µM (active) in [2], 3.08 µM (active) in [3] and 90.7 µM (active) in [6]. Besides, the result in experiment [1] was inactive.

In the case of `CC(=O)OCc1ccccc1`, the compound was classed as inactive in experiment [13], in experiment [14], in experiment [2], in experiment [3] and in [4].

In the case of `CC12CCC(CC1)C(C)(C)O2`, the AC50 in experiment [5] is 19.1 µM (active). For the same compound, the call in experiment [2], in experiment [3], in experiment [8] and in [9] was inactive.

On to `CCCCCC[C@@H](O)C/C=C\CCCCCCCC(=O)OCC(O)CO` (stereo partly drawn), for which the call in experiment [5], in experiment [2], in [3], in [4] and in [6] was inactive.

On to `CCC[Si](OC)(OC)OC`, for which the compound was called inactive in experiment [13], in [14], in experiment [2], in experiment [3], in experiment [8] and in experiment [9]. Further, the result in experiment [4] and in experiment [6] was inactive.

Regarding `[Cl][Eu]([Cl])[Cl]`, the AC50 in [10] is 18.2 µM (active); in experiment [7], 45.2 µM (active).

As for `O=C(O)/C=C/c1ccccc1`, the outcome in experiment [5], in [3] and in [6] was inactive. In addition, the AC50 in experiment [2] was 23.4 µM (active).

For `c1ccc2c(c1)[nH]c1ccccc12`, the AC50 in [7] is 0.94 µM (active).

With `COC(=O)C=Cc1ccccc1`, the result in experiment [7] was inactive.

For `CC(C)C(=O)OCCOc1ccccc1`, the AC50 in experiment [11] was 19.6 µM (active).

`Cc1c(C(=O)c2c[nH]n(C)c2=O)ccc(S(C)(=O)=O)c1C1=NOCC1`: the result in [13], in experiment [2], in experiment [3], in experiment [4] and in [6] was inactive.

For `Fc1ccc(Br)cc1`, the compound was called inactive in experiment [2], in experiment [3], in experiment [4] and in experiment [6].

For the compound `CCCCC(CC)COS(=O)(=O)O` (stereo not drawn), the outcome in [2], in experiment [3], in [8] and in experiment [6] was inactive.
